From PubChem BioAssay
BoNT A protease = BoNT/A light chain protease inhibitors, primary screen, biochemical, flow cytometry, MLPCN library; multiplex microsphere protease substrate cleavage; inhibition, % at 10 µM; 360,000 compounds, 0.17% hits; Botulinum neurotoxin type A light chain protease (Clostridium botulinum A str. ATCC 3502); note: plate controls were buffer without enzyme for full effect and enzyme alone for no effect
Bead autofluor = flagged as autofluorescent in microsphere protease counterscreen; compound autofluorescence counterscreen, microsphere flow cytometry; active compounds read high; fluorescence intensity (concentration not given with the values); 360,000 compounds, 3.1% hits; AID 624483; in the data active = fluorescence intensity above about 16000; inconclusive = no clear call, values can overlap the other calls
Anthrax LF inh2 = Bacillus anthracis LF protease inhibitors, primary screen, biochemical, multiplex microsphere, MLPCN library. multiplex microsphere protease cleavage assay. Lethal factor (Bacillus anthracis), P15917. inhibition, % at 10 µM. 360,000 compounds, 0.12% hits; note: plate controls were buffer without enzyme for full effect and enzyme alone for no effect
SSB-PriA inh = inhibitors of Klebsiella pneumoniae PriA binding to SSB C-terminal tail, primary screen, biochemical, AlphaScreen. AlphaScreen SSBct-PriA binding, biotinylated peptide. inhibition, % at 33 µM. 430,000 compounds, 0.6% hits; in the data active = inhibition mostly above about 37%, no sharp cut-off; inactive = mostly below about 20%;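 note: plate controls were negative control peptide for no effect and reference peptide for full effect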
BoNT-F LC inh = BoNT/F light chain protease inhibitors, primary screen, biochemical, flow cytometry, MLPCN library | Botulinum neurotoxin type F light chain protease (Clostridium botulinum) | Multiplex microsphere protease cleavage assay | inhibition, % at 10 µM | 360,000 compounds, 0.22% hits | AID 588497, 2011; in the data active = inhibition above about 35%, passing the limit was not always enough; inconclusive = no clear call, values can overlap the other calls; note: plate controls were buffer without enzyme for full effect and enzyme alone for no effect
MazEF act = activators of E. coli MazEF toxin-antitoxin RNase, primary screen, biochemical, fluorescence, uHTS; FAM/BHQ RNA-DNA oligo cleavage fluorescence, 5 h; 350,000 compounds, 0.32% hits; activation, % at 20 µM; AID 504720, 2011; Endoribonuclease toxin MazF (Escherichia coli (strain K12)), P0AE70; in the data active = activation above about 50%
Target sequence (P0AE70 whole entry, looked up): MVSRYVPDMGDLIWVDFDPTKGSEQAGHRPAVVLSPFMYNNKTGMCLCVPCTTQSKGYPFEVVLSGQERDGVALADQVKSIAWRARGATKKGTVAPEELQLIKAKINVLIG
Starred values were filed as active, the others as inactive; u = inconclusive; x = not tested or not shown; ! = not active in a repeat. Shown are actives, neighbours in structure and some others; about 3.3% of the full set was active somewhere. Cut-off read from the data, not from the text of the source, unless noted: active = inhibition above about 30%; inconclusive = no clear call, values can overlap the other calls; inactive = below that.

SMILES	BoNT A protease	Bead autofluor	Anthrax LF inh2	SSB-PriA inh	BoNT-F LC inh	MazEF act
O=c1[nH]c(SCc2nc3c(cnn3-c3ccccc3)c(=O)[nH]2)nc2ccccc12	0	4043	4	-13	u	50*
COc1ccccc1C1=NNC(=Nc2cccc(S(=O)(=O)N(C)C)c2)SC1	0	4167	-2	43*	-3	-1
CCc1nnc(NC(=O)c2ccc(Cl)nc2)s1	0	3843	-3	-13	-2	0
O=C(Cn1nc(C(F)(F)F)c2c1CCCC2)N1CCOCC1	-1	4776	0	-4	0	-13
O=C(/C=C/c1ccco1)NCCSc1ncc(-c2ccc(Cl)cc2)[nH]1	x	x	x	30	x	x
CS(=O)(=O)NCCSCc1c(Cl)cccc1Cl	-2	17037*	0	-6	-2	5
CS(=O)(=O)Nc1ccc(C(=O)Nc2ccc3c(c2)OCCO3)cc1	1	20301*	1	-6	2	-5
CCOc1cc(/C=N\NC(=O)c2ccc(C)nc2)cc([N+](=O)[O-])c1O	-2	19947*	-1	x	-6	-3
CC(NC(=O)c1cccnc1)c1ccc2c(c1)OCO2 (configuration not stated)	u	16408*	-1	7	-2	4
Cn1nc(C(=O)Nc2cnc3ccnn3c2)ccc1=O	x	x	x	4	x	x
CCOCC(O)CS(=O)Cc1ccccc1 (configuration not stated)	-6	24995*	-4	-2	-8	8
CCCNC(=O)Cn1c(=O)/c(=C/c2ccc(-c3ccc([N+](=O)[O-])cc3)o2)s/c1=C\C(=O)C(C)(C)C	32*	6201	33*	-15	22	-9
O=S(=O)(Nc1ccc(-c2nc3ccccc3o2)cc1)c1ccccc1	u	23226*	-3	-2	-7	-3
FC(F)(F)Oc1ccccc1CN1CC(c2nc(-c3cccs3)no2)C1	x	x	x	-28	x	x
COc1nc(OC)nc(N2CCC(C(=O)Nc3cccc4c3CCCC4)CC2)n1	0	15828	-3	1	0	-14
CCC(C)c1c(O)nc(SCC(=O)N2CCOCC2)[nH]c1=O (configuration not stated)	-4	17264*	-6	1	-7	-7
CC(C)(C)CNC(=O)c1cccc2c1C(=O)c1ccc(N3CCCC3)cc1S2(=O)=O	4	4481	5	-5	0	-136
Clc1ccc(CN2C3=NCCN3c3ccccc32)cc1Cl	0	23094*	0	-17	-4	11
CC(C)CCn1c(CN2CCN(Cc3ccccc3)CC2)nc2c1c(=O)[nH]c(=O)n2C	-1	22665*	-1	-12	-1	2
O=c1nc(N2CCCCC2)nc2n1CCO2	1	2533	-1	2	5	0
CCOc1ccc2nc(NC(=S)NCc3ccccc3)sc2c1	2	20242*	0	-12	2	-3
O=C(CCS(=O)(=O)c1cccs1)Nc1ccc(C(=O)NCc2ccc(F)cc2)cc1	0	3376	-5	-9	-3	3
CCOc1cccc2cc(C(=O)N3CCN(c4nc5c(C)cccc5s4)CC3)oc12	x	x	x	12	x	x
O=c1c(O)cccc2cc(O)c(O)c(O)c12	-2	3221	-9	x	-10	281*
CCOc1ccc(-c2ccc(N3CCN(C(=O)CCc4ccc(OC)cc4)CC3)nn2)cc1	x	x	x	0	x	x
SMILES	BoNT A protease	Bead autofluor	Anthrax LF inh2	SSB-PriA inh	BoNT-F LC inh	MazEF act
O=C(c1cnccn1)N1CCC[C@H](Cc2nc(-c3ccccc3F)no2)C1	x	x	x	-4	x	x
CC12CCC(C(=O)NCCCN3CCOCC3)(OC1=O)C2(C)C (configuration not stated)	-2	22515*	-1	-6	-4	3
CCOC(=O)CSc1nc2cc(C(=O)NCC3CCCO3)ccc2c(=O)n1Cc1ccco1 (configuration not stated)	1	22243*	-4	1	2	-6
O=C(Nc1ccc2nc(-c3ccco3)c(-c3ccco3)nc2c1)N1CCN(c2ccccn2)CC1	41*	5771	20	3	15	-9
CCN(CC)S(=O)(=O)c1ccc(C(=O)Nc2cc(C)nn2C)cc1	x	x	x	2	x	x
COc1ccc(C(=O)N(c2cccc(Cl)c2)[C@@H]2C=CS(=O)(=O)C2)c(OC)c1	x	x	x	-13	x	x
CCOC(=O)c1[nH]c(C)c(C(O)=C2C(=O)C(=O)N(CCCN3CCOCC3)C2c2cccnc2)c1C (configuration not stated)	x	x	x	-9	x	x
C/C(CC(C)C)=N/Nc1ccc([N+](=O)[O-])cc1[N+](=O)[O-]	x	x	x	x	x	-4
COc1cccc(C(=O)N(CN2CCCC2=O)c2cccc(Cl)c2)c1OC	-1	16669*	-3	-7	-4	-2
COC(=O)c1cn(Cc2ccc(OC)c(F)c2)nc1S(=O)(=O)N1CCSCC1	x	x	x	-18	x	x
COc1cc(/C=C/C=C2/CC/C(=C/C=C/c3ccc(O)c(OC)c3)C2=O)ccc1O	39*	3836	34*	-5	-4	-18
O=C(NCC1CCS(=O)(=O)C1)C1CC(=O)N(c2ccc(F)cc2)C1 (configuration not stated)	x	x	x	-11	x	x
CNC(=O)Cc1csc(NC(=O)c2ncc(-c3ccc(Cl)cc3)o2)n1	x	x	x	26	x	x
CCOC(=O)c1cc(C)n(Cc2ccc(OCC)c(OC)c2)c1C	10	17147*	-16	34	10	-3
CSc1ccc(C(=O)Nc2c3c(nn2-c2ccccc2)CCC3)cc1	x	x	x	-13	x	x
CCCNC(=O)Cn1c(=CC(=O)C(C)(C)C)sc(=Cc2ccc(-c3ccc([N+](=O)[O-])cc3)o2)c1=O	x	x	x	16	x	x
Cc1cc(=O)[nH]c(N2CCN(Cc3ccccc3)CC2)n1	-1	10349	-1	-23	-8	-2
CC(=NN1CCN(Cc2ccccc2Cl)CC1)c1ccc([N+](=O)[O-])cc1	x	x	x	38*	x	x
COc1ccc2nc(-c3ccc(F)c(NC(=O)c4c(F)cccc4F)c3)cn2n1	x	x	x	-10	x	x
Cc1ccc(CN(C)CCc2ccccn2)cc1	0	12063	-1	5	-8	-14
CC1(C)C(c2ccccc2)=NC(c2cccnc2)N1O (configuration not stated)	u	21816*	0	-7	0	-1
Cc1ccccc1Cn1nnc2c(=O)n(Cc3nc(-c4cccc(Br)c4)no3)cnc21	x	x	x	-8	x	x
CC(OC(=O)c1cccnc1SCc1cc(=O)n2ccccc2n1)c1ccccn1 (configuration not stated)	-3	16644*	-4	-2	-5	-1
NNC(=O)c1nc[nH]c1C(=O)Nc1ccccn1	-1	3364	1	59*!	-2	5
N#CC(C#N)=C1C=C2C=C(N3CCOCC3)CCC2CC1 (configuration not stated)	-11	26074*	-2	-2	12	20
O=C(Nc1ccc(Cl)c(C(F)(F)F)c1)NC1CC2CCCC(C1)N2Cc1ccccc1 (configuration not stated)	x	x	x	5	x	159*
CNC(=O)c1ccsc1NC(=O)C1CCN(S(=O)(=O)c2ccc(OC)cc2)CC1	x	x	x	-4	x	x
Nc1nc(N)nc(-c2ccccc2)n1	0	3065	0	-8	6	3
